# Reference: the supplement of paper PMC6555819
# How the values were obtained:
# Test in all cases: PBM binding z-score (relative to random genomic background probes); higher = stronger binding; sequences stand for … in GC…GCGATTGACAGCGTAGAATGAAGG
# [1] = test system: PPARg:RXRa DBDmut IVT, anti-RXR (DBD mutation: RXRa K156A/R161A, NR concentration 270 nM, RXRa partner concentration 90 nM)
# Procedure, shortened: (§1)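 Custom Agilent 4×180K protein-binding microarrays carried double-stranded probes. Their 34-nt variable regions held direct-repeat seeds, single-nucleotide variants, half-site ablations and random human genomic background sequences. Arrays were incubated 1 h with ligand-free nuclear receptor dimers in PBS pH 7.4, 2% milk, 0.02% Triton X-100, 1 mM DTT, 0.2 mg/mL BSA and 0.4 mg/ml salmon testes DNA. Antibodies against each partner (one per run) detected binding, and scanned fluorescence was regression-normalized. Binding z-scores use random background probes as reference.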
# [2] = test system: PPARg:RXRa IVT, anti-PPARg (NR concentration 270 nM, RXRa partner concentration 90 nM)
# Procedure, shortened: as §1
# [3] = test system: PPARg DBDmut:RXRa IVT, anti-PPARg (DBD mutation: PPARg1 K132A/R137A, NR concentration 270 nM, RXRa partner concentration 90 nM)
# Procedure, shortened: as §1
# [4] = test system: PPARg DBDmut IVT, anti-PPARg (DBD mutation: PPARg1 K132A/R137A, NR concentration 270 nM)
# Procedure, shortened: as §1
# [5] = test system: PPARg homodimer (NR concentration 180 nM)
# Procedure, shortened: as §1
# [6] = test system: PXR:RXRa (NR concentration 270 nM, RXRa partner concentration 90 nM)
# Procedure, shortened: as §1
# [7] = test system: PXR homodimer (NR concentration 270 nM)
# Procedure, shortened: as §1
# [8] = test system: RARa:RXR (NR concentration 270 nM, RXRa partner concentration 90 nM)
# Procedure, shortened: as §1
# [9] = test system: RARa homodimer (NR concentration 270 nM)
# Procedure, shortened: as §1
# [10] = test system: RARb:RXRa (NR concentration 270 nM, RXRa partner concentration 90 nM)
# Procedure, shortened: as §1
Sequence,PBM binding z-score [1],PBM binding z-score [2],PBM binding z-score [3],PBM binding z-score [4],PBM binding z-score [5],PBM binding z-score [6],PBM binding z-score [7],PBM binding z-score [8],PBM binding z-score [9],PBM binding z-score [10]
TAGCCTAGGTCATTGGGCCAGTAGAGTACGCATC,2.83,3.89,-0.36,-0.247,0.811,1.57,-0.0607,2.13,-0.3,3.54
ATCTCTAGGTAAAGATAGTTCGGTGAATGCAAAT,2.2,1.58,0.574,0.789,0.784,0.102,0.511,0.121,0.697,0.0855
AGAATGAGGTTGCCAAAGATCAGGGAAACGCTTG,-0.0771,-0.145,-0.469,-0.747,-0.291,0.0324,-0.465,0.398,-0.509,0.286
CCTCGGAGGACAACAGGAAGTCAGAGCTGCCAGA,-0.28,-0.806,-1.35,-1.22,0.0465,-0.665,-0.485,-0.454,0.0942,0.863
TCGAGTAGGATACCAATGGGGCATTCAGCTTTCT,1,-0.141,-0.244,-1.29,-1.04,-0.677,-0.988,-1.18,-1.27,-0.402
TAGCCTAGGTCATTCAGGGACCAGTATAGAAAGC,0.873,2.72,0.102,-0.132,0.904,1.67,-0.229,2.18,-0.017,3.57
GGAACGAGGGCCAGTTGATAGCAGAGTTTGATGG,0.134,-0.54,-0.953,-0.88,-0.513,-0.515,-0.158,-0.522,-1.03,0.217
CGAACTAGGTCGTTGACAGGACAGTGAATAGTAA,5.75,5.01,0.86,0.354,0.203,0.234,-0.188,0.276,-0.436,1.18
TCTTGTAGATCCAGCAGGTTAAGAAAGCCTGAGT,1.04,-0.258,-0.0441,-0.28,-0.955,0.35,0.226,0.259,-0.051,0.133
TCATATTGGTAAATGCTAGGTGAAAGTCCGATCT,2.35,0.751,1.11,1.6,1.32,0.588,0.616,0.882,1.3,0.404
CCTTACGGGTCACGAGGTTATAGCACGACGAGCG,3.98,5.69,1.85,0.701,2.37,4.46,0.418,5.47,0.688,4.62
CCCGAAAGGTCGTGCTCAGGTGAGTATACCAAAC,0.981,1.75,0.719,0.627,2.37,3.19,0.159,4.35,0.613,4.01
CAGACTAGGTCAAGGTCAAAGTCGGTTTGTGCCA,7.69,7.9,3.1,0.467,3.79,5.16,1.76,5.07,1.4,5.05
TCTACTAGTTGAAGGGCAACCGACGAGTCCGTTT,1.69,0.294,0.093,-0.701,0.312,0.458,0.108,0.275,-0.569,1.27
ATCTCTAGGTAAAATTCAGTGAAAGATCGATAGA,1.48,1.53,0.966,1.25,1.04,-0.0781,0.481,-0.157,1.26,0.336
TCATATAGGTAAACCGGTGAAAGTCCGTAAGTTA,4.14,3.35,0.791,0.416,0.766,0.768,0.578,0.953,0.584,0.426
CGAACGAGGGCATGAGTAGATAGCAAATGCCGAT,2.5,2.07,-0.283,0.0377,0.101,0.0706,-0.112,0.0192,-0.164,1.85
TCTGCAAGGTCAGTTGGTCAGCTAACGAGCTGCC,1.67,2.69,0.998,1.09,1.99,2.09,-0.237,2.67,-0.428,4.43
ATCGAAAGGTCCTGAGGTGAGTATACAGAAAGGC,-0.172,0.777,0.834,0.602,0.413,0.102,-0.0977,0.895,0.0282,1.12
TCGGGTAGGTTAGTCGGGGCATTCAGCCAACATA,1.77,1.67,0.234,0.0537,0.765,0.737,0.967,0.254,0.816,1.21
TCTAGCAGGCCAGCGGGTCACTCAAGAGGTACGG,0.972,1.03,-0.284,-0.723,0.406,1.12,-0.865,1.81,-0.465,1.81
GGAACGAAGGCAAAGTTGATAGCATCTGTCGACG,-0.211,0.452,-0.0938,0.0461,-0.879,-0.707,-0.569,-0.458,-0.886,-0.337
AATAGAGGGTCATCGTAGGCCAGAGTACGCACAG,3.35,4.01,0.835,0.46,2.99,4.34,0.066,4.67,1.33,4.25
TGTATTAGTTGATTAGGGCAACCGAAACAGCGGA,0.222,1.62,1.15,1.19,1.28,-0.072,0.169,0.311,1.53,0.862
